Test results reported in the OligoGym collection.

Target: PRKX
Test: pooled miR-30 sensor sort-seq; sequence = guide strand
Settings: shRNA
Further: reference of the scale not given here.

Point of comparison: TTGGCGAACCCAAAGTCCGTGA, sensor-assay potency score (higher = more potent) -0.61. Against it:
- TTGGAGTGCAGGTACTCGATGG — higher, -0.357
- TTTCCTAATCGCCTTGTTCTGT — lower, -0.676
- TTCATGTTTCCTAATCGCCTTG — higher, -0.603
- ATTGTGTACGTGTTGCTCCTGC — higher, 0.0637
- TTCTCTGGCTTCAAGTCCCTGT — higher, -0.5
- TAATGAGGTCTTTTACATGGAA — lower, -0.747
- TAGCTGAAGAGCTCGCCGCCCG — lower, -0.771
- TCATGTTTCCTAATCGCCTTGT — higher, 0.781
- TTAATGAGGTCTTTTACATGGA — higher, -0.298
- TCGCCTTGTTCTGTCAACCACG — lower, -0.962
- TTCCTAATCGCCTTGTTCTGTC — higher, -0.396

Target: PRM2
Test: as above
Settings: shRNA

Point of comparison: TTCGAGAGCAGTGTCTGCGCCT, sensor-assay potency score (higher = more potent) -0.241. Against it:
- TTTCTCTTAACTTCCAGCTGGG — higher, 0.205
- TGCCTGTACACCTCGTGCGAGC — lower, -1.54
- TTTTTCTTAATTTCCAGCTGGG — higher, 0.485
- TTGCCCATGCAACTGCTGCCTG — lower, -0.795
- TTGCGCCTTCTGCAGGAGCGAT — lower, -1.7
- TTCCTGGTTCTGCAGCCTCTGC — lower, -1.75
- TAGACCTCGACGTGCTCCGGGC — lower, -1
- TTGCTCTTGCCCATGCAACTGC — lower, -0.57
- TTCTCTTAACTTCCAGCTGGGG — lower, -0.773
- TCGAGAGCAGTGTCTGCGCCTA — lower, -0.978
- TATAGTGAGACTGGCCATGGGT — lower, -0.496

Target: PROC
Test: as above
Settings: shRNA

Point of comparison: TTGTCGGTGGTGCTCTTGCTGT, sensor-assay potency score (higher = more potent) -1.32. Against it:
- TCGCTGCTGGAGAACACTGAGT — lower, -1.33
- ATGTTGCTCATGACCTCGCTGC — higher, -0.588
- AAGTTGAGGACGAAGGTGCGGT — higher, -0.189
- TTTGGTGTAAACGCCGTAGTTG — higher, -0.456
- TTGCTCATGACCTCGCTGCACT — higher, -0.963
- TGACTTTGGTGTAAACGCCGTA — higher, -0.165
- TTTGCGGATCCGCAGCACCTGG — lower, -1.65
- TTGGTGTAAACGCCGTAGTTGT — higher, -1.16
- TCATTGTCGGTGGTGCTCTTGC — higher, -0.681
- ATTGAGGAAGCTCACCTCGCGC — lower, -1.35
- TTCTCAGACACCATGTTGCTCA — higher, 0.141

Target: PRODH2
Test: as above
Settings: shRNA

Point of comparison: AAACGCTGTAGTGTTATTGAAT, sensor-assay potency score (higher = more potent) -0.964. Against it:
- TTATTGAATACATTTGAAAATA — lower, -1.75
- TTGAAAATACGGTTCTCACGTT — higher, -0.536
